Experimental data from the supplement of paper PMC3334620.
Whole data set: some 33,000 sequences, median “E-score (-0.5 to 0.5)” near -0.04, cut for the highest 2% near 0.36. Only a selection was taken, and the highest values are over-represented in it overall.

biological target: T1, Hmlalpha2 (UniProt P0CY09); assay: PBM E-score (8-mer binding enrichment) (E-score (-0.5 to 0.5)); higher = stronger / more preferred TF binding; settings: protein concentration: 200 nM; construct: GST-full length
T1 sequence: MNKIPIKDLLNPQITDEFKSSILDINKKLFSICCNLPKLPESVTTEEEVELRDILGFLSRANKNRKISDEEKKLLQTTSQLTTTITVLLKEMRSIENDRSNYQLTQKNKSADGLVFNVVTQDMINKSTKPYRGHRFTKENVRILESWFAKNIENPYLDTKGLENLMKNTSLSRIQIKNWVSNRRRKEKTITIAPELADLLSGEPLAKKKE
Method: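 Universal 'all 10-mer' protein binding microarrays (Agilent AMADID 015681) probed with GST-tagged S. cerevisiae TFs (full-length or DBD) made by in vitro transcription/translation (PURExpress), about 100-200 nM. Bound TF was detected with fluorescent anti-GST. Each ungapped 8-mer (which stands for itself and its reverse complement) is scored by the PBM enrichment score (E-score), a modified Wilcoxon-Mann-Whitney statistic from -0.5 to +0.5, computed with the Universal PBM Analysis Suite. Scale: above 0.35 generally sequence-specific binding.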

In order of falling “PBM E-score” value:
1. CTATTACA  0.442
2. ATATTACA  0.439
3. TACATGCA  0.438
4. ATGTAAGA  0.433
5. ACGTAATA  0.431
6. TACATGGA  0.429
7. CATGTTAG  0.422
8. AACATGCA  0.417
9. CTGCGTAA  0.417
10. CATGTTAC  0.41
11. ACGTAATG  0.408
12. GTGCGTAA  0.406
13. GCGTAAAC  0.404
14. AACATAAC  0.403
15. GTATTACA  0.403
16. GTGTAAGA  0.401
17. GCGTAAAA  0.4
18. AACATGCG  0.399
19. AATACGCG  0.399
20. AACATGCT  0.396
21. ACGTAATC  0.392
22. AACATAAG  0.391
23. AACATGCC  0.388
24. ACGTAAAA  0.388
25. AATACGCA  0.385
26. ACGTAACA  0.385
27. AATATTAC  0.381
28. AACATAGG  0.38
29. ACGTAAAT  0.376
30. ATGCGTAA  0.375
31. ATGTAAGC  0.374
32. GCGTAATA  0.373
33. ACGTAAAG  0.372
34. AATCAACA  0.37
35. GTTCAACA  0.367
36. TATCAACA  0.365
37. ACATGCCG  0.356
38. ATTCAACA  0.352
39. ATATTACG  0.352
40. GATCAACA  0.341
41. CTTCAACA  0.341
42. ATGTAAGG  0.313
43. GTATTAAA  0.307
44. GATGTTAC  0.304
45. CATCAACA  0.297
46. ACGTAAAC  0.295
47. GACATGCA  0.294
48. ACGTAAGA  0.29
49. GTATTAGA  0.289
50. AACATAAT  0.287
51. GAGTAATA  0.286
52. AACATAGA  0.284
53. ATGCGTAC  0.273
54. AATGTTAC  0.269
55. GACATGGA  0.263
56. GCGTAAGA  0.249
57. CACATAAC  0.242
58. TCGTAAAA  0.237
59. CACATGCA  0.234
60. ATTTCTAC  0.234
61. AATACGCT  0.234
62. ACATACCA  0.227
63. ACAAGCCT  0.227
64. CTGCGTTA  0.226
65. AGGTAATG  0.226
66. ACAACTAC  0.225
67. ACGTAACC  0.22
68. ACGTAAGT  0.216
69. ATGCGTAG  0.214
70. GTTCTGAA  0.213
71. GACATGCC  0.212
72. CACATGCC  0.209
73. AATCAACG  0.202
74. CCGTAAAC  0.199
75. CACATGGA  0.197
76. AAGTAATG  0.196
77. GTGCGTGA  0.192
78. AGGTAAAG  0.19
79. AATATTAT  0.189
80. ATATTACC  0.187
81. CTGCGTAC  0.186
82. AATGTTAG  0.185
83. GCGTAAGC  0.183
84. CATACGCG  0.177
85. TTTCAAAA  0.17
86. ATATTCTA  0.169
87. ACGTAACG  0.161
88. CCGTAATA  0.159
89. AGCATGCT  0.151
90. ACGTTAGA  0.146
91. GATACGCA  0.144
92. CACATGCG  0.141
93. AGGTAATA  0.139
94. AGTAGATG  0.136
95. CGACTTTA  0.134
96. CAGTAAAA  0.134
97. GAACTCTA  0.123
98. TAAGCGAA  0.122
99. AAGTAAAA  0.121
100. CCGTAAAA  0.12
101. CACATAAG  0.117
102. ACCATGCA  0.106
103. AATCGTAC  0.102
104. CCTGTTAG  0.0951
105. AATATTAG  0.0923
106. ACCTTACC  0.0897
107. GGGCGTAA  0.0836
108. ATGGTAGA  0.079
109. CCGTAAAG  0.0757
110. CTGTAAGA  0.0715
111. TTATCGAA  0.0652
112. CACATAGG  0.0614
113. ACGTAAGC  0.0597
114. TTTCGAAA  0.0465
115. GTATCCTA  0.0388
116. ACCATGCT  0.0386
117. CGTTTGAC  0.0383
118. AAGTAAGA  0.0354
119. AATACGCC  0.0351
120. GTGCATGA  0.0341
121. ATCTTTCA  0.0227
122. AGCATAGC  0.0169
123. TGTGGGAA  0.00853
124. ATCATAAG  -0.00054
125. CCGTAATC  -0.00299
126. ATGGTCGA  -0.0159
127. AGGTAAGA  -0.0177
128. CTGTAAGC  -0.0257
129. CCGATCAA  -0.0314
130. GCTGCTTA  -0.0322
131. ACGAAAGA  -0.0344
132. CTATTAGA  -0.0387
133. GGTCCGGA  -0.0474
134. ATCATGCA  -0.0495
135. CTATTACC  -0.0498
136. CGAAAGAA  -0.0556
137. TCCGCGGA  -0.0621
138. TAGCAGCA  -0.0647
139. ATGAGCAC  -0.067
140. GATTCCAA  -0.0677
141. GGTAAGCA  -0.0728
142. CCCGATAC  -0.0785
143. ATCATGCG  -0.0811
144. CCGCAGTA  -0.0882
145. CCTCCCGC  -0.0916
146. AATCAACC  -0.103
147. CCGCCAAA  -0.105
148. GGGTATCA  -0.118
149. TGCTCTAA  -0.134
150. GCCTATGA  -0.147
151. ACCACCAG  -0.148
152. CTGATACC  -0.15
153. ACTAAGTC  -0.157
154. TCCAAGCA  -0.164
155. GACCCAGA  -0.168
156. CGCACCGC  -0.177
157. ACCTAGTC  -0.177
158. GGGCGAAC  -0.178
159. CCAATGCG  -0.181
160. AGGCACGC  -0.188
161. CCCTCGCG  -0.199
162. CTCTTCGC  -0.205
163. AATAAGCC  -0.212
164. GAAAGTTC  -0.218
165. CCCGGTTC  -0.22
166. ATCCGTGG  -0.229
167. CCAACCCG  -0.242
168. GAAGGACC  -0.245
169. CCATTGCG  -0.262
170. GCCAGGAC  -0.269
171. AGAATGGG  -0.307
172. AGGGAGGC  -0.339
